From PubChem BioAssay (NCATS)
Results filed as inconclusive are left out. The source made the active and inactive calls. Calls come from the whole dose curve; as a rule, active = well fitted curve in the direction sought with a large enough effect; inconclusive = small, poorly fitted or top-dose-only effect, or another doubt; inactive = no such curve, though single readings can be large; an effect the other way counts as inactive or inconclusive.

Assays:
[1] = Cell Viability - LYMP2-005 (AID 967); settings: LYMP2-005 lymphoblastoid cell viability; series mostly up to 92.2 µM
Outline: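 LYMP2-005 human lymphoblastoid cells (2500/well) were treated with compounds for 24 h at 37 C. Intracellular ATP was then measured by CellTiter-Glo luminescence after 30 min at room temperature. AC50 values came from Hill-equation fits of qHTS concentration-response data.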

[2] = Cell Viability - LYMP2-009 (AID 968); settings: LYMP2-009 lymphoblastoid cell viability; series mostly up to 92.2 µM; note: nearly all actives have a fitted effect of over 55% in size
[3] = Cell Viability - LYMP2-011 (AID 969); settings: LYMP2-011 lymphoblastoid cells viability; series mostly up to 92.2 µM; note: nearly all actives have a fitted effect of over 60% in size
Outline: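 In this qHTS cytotoxicity format, compounds are tested across concentrations on human lymphoblastoid cells in complete medium for 24 hours at 37 C. Viability is taken as cellular ATP measured by luciferase luminescence.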

[4] = Cell Viability - LYMP2-013 (AID 970); settings: LYMP2-013 lymphoblastoid cells viability; series mostly up to 92.2 µM; note: nearly all actives have a fitted effect of over 55% in size
Outline: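 Cytotoxicity is scored as a concentration-dependent drop in intracellular ATP in human lymphoblastoid cells after 24 hr compound exposure at 37 C. ATP is quantified by luciferase luminescence, and AC50 values come from Hill-equation modeling.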

[5] = Cell Viability - LYMP2-015 (AID 971); settings: LYMP2-015 lymphoblastoid cell viability; series mostly up to 92.2 µM; note: nearly all actives have a fitted effect of over 55% in size
Outline: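 Cells are seeded at 2500 per well and incubated 5 hr at 37 C. Compounds are added across a concentration series for 24 hr at 37 C. CellTiter-Glo is added, and luminescence is read after 30 min at room temperature.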

[6] = Cell Viability - LYMP2-017 (AID 972); settings: LYMP2-017 lymphoblastoid cell viability; series mostly up to 92.2 µM; note: nearly all actives have a fitted effect of over 55% in size
Outline: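 Cytotoxicity is scored as a concentration-dependent drop in cellular ATP in a human lymphoblastoid line after 24 hr treatment at 37 C. Values are AC50s from Hill-equation modelling.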

[7] = Cell Viability - LYMP2-019 (AID 973); settings: LYMP2-019 lymphoblastoid cell line viability; series mostly up to 92.2 µM; note: nearly all actives have a fitted effect of over 55% in size
Outline: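 Cytotoxicity is scored as a concentration-dependent drop in cellular ATP after cells (2500/well) receive compound for 24 hr at 37 C. Tetraoctylammonium bromide serves as positive control.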

[8] = Cell Viability - LYMP2-021 (AID 974); settings: LYMP2-021 lymphoblastoid cells viability; series mostly up to 92.2 µM
Outline: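 Loss of cellular ATP, measured with a luciferase-based CellTiter-Glo readout, serves as the toxicity signal in human lymphoblastoid cells treated for 24 hours at 37 C. Potency is reported as AC50 from a standard Hill model.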

[9] = Cell Viability - LYMP2-023 (AID 975); settings: LYMP2-023 lymphoblastoid cell viability; series mostly up to 92.2 µM; note: nearly all actives have a fitted effect of over 55% in size
Outline: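 Steps: seed 2500 human lymphoblastoid cells per well, incubate 5 hr at 37 C, add compound for 24 hr at 37 C, add CellTiter-Glo, hold 30 min at room temperature, read luminescence. AC50 derived by Hill modelling.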

[10] = Cell Viability - LYMP2-002 (AID 977); settings: LYMP2-002 lymphoblastoid cell viability, qHTS; series mostly up to 92.2 µM;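 note: compound exposure lasted 24 h at 37 °C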
Outline: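 In this qHTS viability screen, 2500 human lymphoblastoid cells per well receive compound for 24 hr at 37 C, and luciferase-based ATP luminescence gives the viability signal. Tetraoctylammonium bromide serves as positive control.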

Measured: outcome

O=C(O)CCCCC1CCSS1 (stereo not drawn)
inactive: all assays above

O=C1C(c2[nH]c3ccccc3c2O)=Nc2ccccc21
inactive: all assays above

CC1CC(OC(=O)c2ccccc2O)CC(C)(C)C1 (stereo not drawn)
inactive: all assays above

CC(=O)Nc1cccc(O)c1
inactive: all assays above

FC(F)(F)C(Cl)Br (stereo not drawn)
inactive: all assays above

CCCCOC(=O)c1ccc(N)cc1
inactive: all assays above

CC(=O)OCC(COC(C)=O)OC(C)=O
inactive: all assays above

CCCCCC(N)=O
inactive: all assays above

COc1ccc(O)cc1
inactive: all assays above

Nc1ccc(S(=O)(=O)c2ccc(N)cc2)cc1
inactive: all assays above

CCCC(O)C(CC)CO (stereo not drawn)
inactive: all assays above

CC(=O)Nc1ccccc1
inactive: all assays above

CC(=O)NS(=O)(=O)c1ccc(N)cc1
inactive: all assays above

Cc1cc(C)nc(NS(=O)(=O)c2ccc(N)cc2)n1
inactive: all assays above

C=CCNC(N)=S
inactive: all assays above

O=C(c1ccccc1)C(O)c1ccccc1 (stereo not drawn)
inactive: all assays above

Cc1cc(=O)[nH]c(=S)[nH]1
inactive: all assays above

O=C1c2cccc(O)c2C(=O)c2c(O)cccc21
inactive: [1] | [2] | [4] | [8]

CCCCCCCC(=O)OCC(COC(=O)CCCCCCC)OC(=O)CCCCCCC
inactive: all assays above

CCN(CC)C(=O)c1cccc(C)c1
inactive: all assays above

Cc1c(N(C)C)c(=O)n(-c2ccccc2)n1C
inactive: all assays above

CC(=O)Nc1ccc(C(=O)O)cc1
not listed: [5]
inactive: all other assays above
